Test results reported in the supplement of paper PMC11001985.
Unmarked numbers belong to inactive results.

compound: C#CCNC(=O)CCSSCCC(=O)NCCc1ccc(C=O)c(C=O)c1; experiment: lysine labeling ratio R10:1 (500 µM / 50 µM probe), SILAC-ABPP in living cells; higher = lower intrinsic lysine reactivity toward the probe, active = 2 or less; details: HeLa; probe concentrations 500 vs 50 µM
How it was run: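 Each lysine carries an R value: the filtered median of MS1 peptide ratios of high probe to low probe, with the median then taken over forward and reverse replicates. These came from living SILAC light and heavy HeLa cells in PBS at room temperature labelled with an alkyne-tagged, disulfide-linked lysine probe at 500 µM or 50 µM, in forward and reverse swaps. The lysates were mixed, clicked to biotin-azide, trypsin-digested, captured on neutravidin, released by DTT, alkylated and run by LC-MS/MS on a TIMS-TOF Pro. The highest value allowed is 20.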

Sequence of UniProt P06576 (P06576 whole entry): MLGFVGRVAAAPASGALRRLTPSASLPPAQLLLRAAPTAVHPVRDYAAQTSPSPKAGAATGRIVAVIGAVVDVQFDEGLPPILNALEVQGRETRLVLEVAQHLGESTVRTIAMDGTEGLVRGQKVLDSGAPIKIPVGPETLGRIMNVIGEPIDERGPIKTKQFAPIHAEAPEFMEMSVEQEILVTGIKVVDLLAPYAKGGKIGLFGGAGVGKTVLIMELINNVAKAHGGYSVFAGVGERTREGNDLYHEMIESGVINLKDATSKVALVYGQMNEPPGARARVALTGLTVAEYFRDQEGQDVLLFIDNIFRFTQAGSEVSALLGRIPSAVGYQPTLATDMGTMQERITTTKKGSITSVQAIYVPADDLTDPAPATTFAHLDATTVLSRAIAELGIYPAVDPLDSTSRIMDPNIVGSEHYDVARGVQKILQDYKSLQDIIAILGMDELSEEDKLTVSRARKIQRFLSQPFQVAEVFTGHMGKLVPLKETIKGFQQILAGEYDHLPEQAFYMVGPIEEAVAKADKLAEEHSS
Sequence of UniProt P26038 (P26038 whole entry): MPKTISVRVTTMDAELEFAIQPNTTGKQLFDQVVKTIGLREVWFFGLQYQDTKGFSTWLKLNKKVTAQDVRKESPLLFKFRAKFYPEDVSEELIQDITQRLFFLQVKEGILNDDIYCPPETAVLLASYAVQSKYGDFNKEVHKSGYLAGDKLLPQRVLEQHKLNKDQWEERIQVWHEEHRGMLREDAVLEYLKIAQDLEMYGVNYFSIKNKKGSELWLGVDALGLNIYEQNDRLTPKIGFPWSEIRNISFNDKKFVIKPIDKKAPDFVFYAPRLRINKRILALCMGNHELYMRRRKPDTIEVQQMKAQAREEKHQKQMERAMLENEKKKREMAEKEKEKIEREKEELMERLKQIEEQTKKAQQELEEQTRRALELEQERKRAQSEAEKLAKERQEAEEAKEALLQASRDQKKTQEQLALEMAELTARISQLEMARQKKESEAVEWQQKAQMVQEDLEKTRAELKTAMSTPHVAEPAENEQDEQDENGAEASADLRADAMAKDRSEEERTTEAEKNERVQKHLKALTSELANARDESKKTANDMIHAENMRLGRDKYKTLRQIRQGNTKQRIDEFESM
Sequence of UniProt O75369 (O75369 whole entry): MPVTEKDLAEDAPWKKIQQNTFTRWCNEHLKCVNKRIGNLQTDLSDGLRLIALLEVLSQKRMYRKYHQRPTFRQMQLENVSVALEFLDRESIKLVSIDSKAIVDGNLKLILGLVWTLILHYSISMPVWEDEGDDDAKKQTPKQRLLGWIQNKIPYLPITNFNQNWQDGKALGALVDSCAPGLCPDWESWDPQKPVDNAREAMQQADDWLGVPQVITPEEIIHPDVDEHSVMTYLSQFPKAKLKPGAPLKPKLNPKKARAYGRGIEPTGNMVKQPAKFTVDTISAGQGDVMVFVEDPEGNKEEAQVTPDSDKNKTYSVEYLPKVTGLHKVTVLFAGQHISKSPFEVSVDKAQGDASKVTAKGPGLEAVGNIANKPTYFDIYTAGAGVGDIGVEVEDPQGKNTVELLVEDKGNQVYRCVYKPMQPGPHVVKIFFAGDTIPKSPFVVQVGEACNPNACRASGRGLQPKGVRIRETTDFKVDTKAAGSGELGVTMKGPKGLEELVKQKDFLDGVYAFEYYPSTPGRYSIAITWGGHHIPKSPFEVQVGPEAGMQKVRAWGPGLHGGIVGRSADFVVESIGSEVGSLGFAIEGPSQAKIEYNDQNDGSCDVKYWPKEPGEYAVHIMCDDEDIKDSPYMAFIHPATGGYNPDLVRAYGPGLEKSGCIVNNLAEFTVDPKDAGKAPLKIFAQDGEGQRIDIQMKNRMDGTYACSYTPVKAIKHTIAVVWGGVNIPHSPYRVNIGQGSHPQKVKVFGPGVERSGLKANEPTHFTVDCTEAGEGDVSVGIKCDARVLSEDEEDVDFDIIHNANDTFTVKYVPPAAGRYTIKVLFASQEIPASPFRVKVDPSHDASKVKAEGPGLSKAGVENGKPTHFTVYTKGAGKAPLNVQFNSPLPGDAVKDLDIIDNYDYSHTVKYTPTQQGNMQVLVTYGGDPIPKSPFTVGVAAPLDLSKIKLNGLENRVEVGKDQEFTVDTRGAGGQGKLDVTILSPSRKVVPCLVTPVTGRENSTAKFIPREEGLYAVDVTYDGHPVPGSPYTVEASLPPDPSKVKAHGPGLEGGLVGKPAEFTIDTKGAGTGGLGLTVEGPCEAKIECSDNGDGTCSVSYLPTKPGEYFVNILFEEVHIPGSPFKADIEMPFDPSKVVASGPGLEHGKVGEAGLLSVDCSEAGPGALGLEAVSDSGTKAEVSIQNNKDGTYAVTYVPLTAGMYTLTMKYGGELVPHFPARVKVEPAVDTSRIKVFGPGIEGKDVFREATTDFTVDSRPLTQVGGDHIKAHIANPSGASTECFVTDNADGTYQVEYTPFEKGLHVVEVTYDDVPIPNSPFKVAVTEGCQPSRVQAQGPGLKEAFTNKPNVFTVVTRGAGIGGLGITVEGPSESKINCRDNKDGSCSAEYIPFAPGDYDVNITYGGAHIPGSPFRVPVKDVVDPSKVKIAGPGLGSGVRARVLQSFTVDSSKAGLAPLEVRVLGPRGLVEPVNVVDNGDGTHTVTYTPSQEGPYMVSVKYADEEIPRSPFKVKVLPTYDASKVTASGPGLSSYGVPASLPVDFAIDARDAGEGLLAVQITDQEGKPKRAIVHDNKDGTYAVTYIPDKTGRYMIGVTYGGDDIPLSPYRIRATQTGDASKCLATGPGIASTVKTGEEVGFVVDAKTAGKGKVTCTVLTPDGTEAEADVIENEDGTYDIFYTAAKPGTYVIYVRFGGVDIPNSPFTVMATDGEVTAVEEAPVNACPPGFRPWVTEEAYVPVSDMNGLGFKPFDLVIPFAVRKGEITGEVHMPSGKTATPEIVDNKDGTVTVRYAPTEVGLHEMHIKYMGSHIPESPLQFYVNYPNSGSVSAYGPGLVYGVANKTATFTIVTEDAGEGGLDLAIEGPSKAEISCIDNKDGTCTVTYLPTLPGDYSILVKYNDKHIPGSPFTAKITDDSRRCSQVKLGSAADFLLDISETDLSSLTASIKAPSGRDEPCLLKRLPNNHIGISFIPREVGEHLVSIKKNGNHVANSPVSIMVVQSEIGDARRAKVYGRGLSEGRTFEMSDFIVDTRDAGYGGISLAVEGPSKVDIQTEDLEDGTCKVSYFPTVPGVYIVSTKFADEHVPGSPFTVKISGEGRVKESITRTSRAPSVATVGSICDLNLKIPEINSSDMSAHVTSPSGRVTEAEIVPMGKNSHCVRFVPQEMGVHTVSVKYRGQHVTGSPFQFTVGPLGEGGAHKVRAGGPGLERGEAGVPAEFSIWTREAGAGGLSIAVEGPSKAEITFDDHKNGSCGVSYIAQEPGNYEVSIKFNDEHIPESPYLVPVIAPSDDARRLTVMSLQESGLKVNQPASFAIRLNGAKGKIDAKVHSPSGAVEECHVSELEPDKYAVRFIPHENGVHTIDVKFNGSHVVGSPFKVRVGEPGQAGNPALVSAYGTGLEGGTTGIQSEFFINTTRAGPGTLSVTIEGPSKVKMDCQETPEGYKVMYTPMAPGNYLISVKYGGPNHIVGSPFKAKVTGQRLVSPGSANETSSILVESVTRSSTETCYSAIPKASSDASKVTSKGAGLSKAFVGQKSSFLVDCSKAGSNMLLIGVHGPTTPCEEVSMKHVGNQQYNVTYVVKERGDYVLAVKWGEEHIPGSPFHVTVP
Sequence of UniProt Q8IWA5 (Q8IWA5 whole entry): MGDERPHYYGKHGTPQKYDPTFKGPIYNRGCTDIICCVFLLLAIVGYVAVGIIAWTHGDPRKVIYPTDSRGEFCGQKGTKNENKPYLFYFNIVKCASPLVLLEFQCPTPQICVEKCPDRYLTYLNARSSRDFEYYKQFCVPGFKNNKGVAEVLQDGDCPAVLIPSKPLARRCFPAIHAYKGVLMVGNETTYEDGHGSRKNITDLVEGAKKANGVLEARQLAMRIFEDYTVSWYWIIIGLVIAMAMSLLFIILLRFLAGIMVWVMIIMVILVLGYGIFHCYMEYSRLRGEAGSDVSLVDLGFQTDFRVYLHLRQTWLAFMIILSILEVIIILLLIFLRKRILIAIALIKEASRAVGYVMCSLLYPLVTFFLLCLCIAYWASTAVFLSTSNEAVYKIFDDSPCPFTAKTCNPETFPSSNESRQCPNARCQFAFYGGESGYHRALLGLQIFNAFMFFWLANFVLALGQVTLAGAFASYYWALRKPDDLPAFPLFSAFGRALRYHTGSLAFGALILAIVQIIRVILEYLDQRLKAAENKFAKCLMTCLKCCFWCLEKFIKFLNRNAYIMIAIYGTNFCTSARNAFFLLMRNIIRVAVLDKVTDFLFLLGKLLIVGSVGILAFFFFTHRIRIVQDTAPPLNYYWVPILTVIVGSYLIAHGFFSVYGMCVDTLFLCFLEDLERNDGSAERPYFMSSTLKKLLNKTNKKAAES
Sequence of UniProt Q9Y230 (Q9Y230 whole entry): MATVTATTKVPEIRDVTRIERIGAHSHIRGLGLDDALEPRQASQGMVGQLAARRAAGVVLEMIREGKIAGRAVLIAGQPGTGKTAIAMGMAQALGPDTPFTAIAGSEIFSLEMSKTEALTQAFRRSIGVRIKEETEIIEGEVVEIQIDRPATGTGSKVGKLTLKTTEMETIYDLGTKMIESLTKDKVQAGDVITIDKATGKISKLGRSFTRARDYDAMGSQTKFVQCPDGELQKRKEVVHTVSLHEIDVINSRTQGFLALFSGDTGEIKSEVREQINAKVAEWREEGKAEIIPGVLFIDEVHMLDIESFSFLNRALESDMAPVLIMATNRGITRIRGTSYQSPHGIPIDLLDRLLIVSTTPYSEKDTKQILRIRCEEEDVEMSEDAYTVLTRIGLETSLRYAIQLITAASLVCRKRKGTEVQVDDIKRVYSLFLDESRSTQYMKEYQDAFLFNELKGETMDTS

Target | lysine labeling ratio R10:1
RUVBL2 (lysine site: K279) (UniProt Q9Y230) | 2.65
CD58 (lysine site: K60) (UniProt P19256) | 6.36
FGB (lysine site: K426) (UniProt P02675) | 2.95
UniProt P62249 (lysine site: K73) | 3.59
PSMB1 (lysine site: K204) (UniProt P20618) | 2.46
UniProt P14618 (lysine site: K66) | 1.62 (active)
SLC44A2 (lysine site: K62) (UniProt Q8IWA5) | 2.64
UniProt Q68BL7 (lysine site: K168) | 1.12 (active)
AKR1B1 (lysine site: K263) (UniProt P15121) | 8.32
FLNB (lysine site: K960) (UniProt O75369) | 1.54 (active)
UniProt P06576 (lysine site: K133) | 3.53
MSN (lysine site: K501) (UniProt P26038) | 5.08
UniProt P61978 (lysine site: K198) | 1.88 (active)
MYH9 (lysine site: K910) (UniProt P35579) | 4.64
AK2 (lysine site: K147) (UniProt P54819) | 6.91
FN1 (lysine site: K486) (UniProt P02751) | 2.59
UniProt Q9UHN6 (lysine site: K278) | 3.15
